Assay [1] has as its system Plasmodium falciparum Sir2 (PF13_0152, Sir2A). The assay can be described thus: pfSir2 binders on small-molecule microarrays, primary screen, biochemical, small-molecule microarray, 635 nm fluorescence (AID 1098).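 Note: score merges spot fluorescence intensity with its signal-to-noise ratio.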 The following applies: small-molecule microarray binding, fluorescence 635 nm; higher = more signal.
Assay [2] can be described thus: small-molecule microarray binders of probe aDKK1, primary screen, biochemical, biotinylated probe, 635/667 nm fluorescence (AID 1099).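 Note: score merges 667nm spot fluorescence with signal to noise across triplicate slides.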 The following applies: higher = more signal.
Assay [3] in a line: small-molecule microarray binders of probe aCHRDL2, primary screen, biochemical, biotinylated probe, 635/667 nm fluorescence (AID 1100). The note with it: higher = more signal.
A short description of assay [4]: splicing luciferase reporter signal modulators, primary screen, spliceosome inhibition project, cell-based, HEK293, splice +/- reporter (AID 1101).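 Note: HEK293 cells carrying a splicing-competent luciferase reporter gene; test concentration not given here.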 The note with it: luminescence, 24 h, higher = more signal, called active from +8 up or from −8 down.
In assay [5] the target is Fibroblast growth factor 10 (Homo sapiens) (UniProt O15520). The assay can be described thus: FGF10 binders on small-molecule microarrays, primary screen, biochemical, small-molecule microarray, 635 nm fluorescence (AID 1102). The following applies: FGF10 binding, fluorescence 635 nm, higher = more signal.
Chain of Fibroblast growth factor 10 (Homo sapiens) (O15520 whole entry, looked up): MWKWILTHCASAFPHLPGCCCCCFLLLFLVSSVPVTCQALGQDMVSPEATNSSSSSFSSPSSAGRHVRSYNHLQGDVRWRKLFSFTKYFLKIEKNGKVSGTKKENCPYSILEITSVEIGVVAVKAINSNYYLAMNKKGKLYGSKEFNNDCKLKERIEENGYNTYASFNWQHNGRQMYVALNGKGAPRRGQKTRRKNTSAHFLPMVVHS
In assay [6] the test system is glycogen synthase kinase-3 (GSK3A per assay name; protocol says GSK3B). Nature of the assay: GSK3 binders on small-molecule microarrays, primary screen, biochemical, small-molecule microarray, 635 nm fluorescence, GSK3A (AID 1103). Note: the record names both GSK3A and GSK3B. The note with it: small-molecule microarray binding, fluorescence 635 nm; higher = more signal.
The target of assay [7] is Epidermal growth factor receptor (Homo sapiens) (UniProt P00533). The assay can be described thus: EGFR binders on small-molecule microarrays, primary screen, biochemical, small-molecule microarray, 635 nm fluorescence (AID 1104).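 Note: score merges 667 nm emission intensity with spot signal to noise over triplicate slides.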 The note with it: EGFR binding, higher = more signal.
Chain of Epidermal growth factor receptor (Homo sapiens) (P00533 whole entry, looked up): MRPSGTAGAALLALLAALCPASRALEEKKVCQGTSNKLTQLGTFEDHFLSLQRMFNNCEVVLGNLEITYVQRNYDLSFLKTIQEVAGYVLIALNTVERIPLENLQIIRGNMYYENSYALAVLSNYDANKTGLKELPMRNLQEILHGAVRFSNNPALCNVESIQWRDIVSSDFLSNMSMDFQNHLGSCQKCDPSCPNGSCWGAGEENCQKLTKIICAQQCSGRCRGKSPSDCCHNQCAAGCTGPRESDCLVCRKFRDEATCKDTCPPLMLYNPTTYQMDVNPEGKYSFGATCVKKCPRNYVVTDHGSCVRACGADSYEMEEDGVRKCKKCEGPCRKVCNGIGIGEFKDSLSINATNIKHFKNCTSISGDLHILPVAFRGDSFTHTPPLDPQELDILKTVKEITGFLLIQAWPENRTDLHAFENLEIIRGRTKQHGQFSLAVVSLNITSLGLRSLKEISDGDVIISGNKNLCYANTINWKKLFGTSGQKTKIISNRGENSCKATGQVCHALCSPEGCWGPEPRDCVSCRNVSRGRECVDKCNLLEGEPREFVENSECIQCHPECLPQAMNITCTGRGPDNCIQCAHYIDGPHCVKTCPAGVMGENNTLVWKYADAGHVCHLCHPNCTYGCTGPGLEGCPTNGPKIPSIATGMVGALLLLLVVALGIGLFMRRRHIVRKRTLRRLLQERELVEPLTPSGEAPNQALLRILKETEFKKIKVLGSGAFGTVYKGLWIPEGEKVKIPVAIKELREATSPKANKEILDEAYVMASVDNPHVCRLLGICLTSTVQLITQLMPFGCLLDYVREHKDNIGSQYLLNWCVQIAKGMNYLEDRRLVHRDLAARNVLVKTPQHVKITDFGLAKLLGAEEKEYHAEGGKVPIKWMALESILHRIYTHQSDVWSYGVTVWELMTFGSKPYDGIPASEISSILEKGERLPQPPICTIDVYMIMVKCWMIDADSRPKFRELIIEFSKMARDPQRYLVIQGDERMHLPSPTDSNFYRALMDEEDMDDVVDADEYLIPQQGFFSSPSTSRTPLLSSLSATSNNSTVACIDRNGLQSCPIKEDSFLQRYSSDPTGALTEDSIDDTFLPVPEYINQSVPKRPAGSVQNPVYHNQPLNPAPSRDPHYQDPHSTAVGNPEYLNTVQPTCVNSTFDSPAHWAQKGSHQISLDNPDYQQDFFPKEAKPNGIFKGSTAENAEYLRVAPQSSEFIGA
In assay [8] the target is Follistatin-related protein 3 (Homo sapiens) (UniProt O95633). Nature of the assay: FSTL3 binders on small-molecule microarrays, primary screen, biochemical, small-molecule microarray, 635 nm fluorescence (AID 1105).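 Note: score merges emission near 667 nm and signal to noise per printed spot across three slides.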 The following applies: FSTL3 binding, higher = more signal.
Chain of Follistatin-related protein 3 (Homo sapiens) (O95633 whole entry, looked up): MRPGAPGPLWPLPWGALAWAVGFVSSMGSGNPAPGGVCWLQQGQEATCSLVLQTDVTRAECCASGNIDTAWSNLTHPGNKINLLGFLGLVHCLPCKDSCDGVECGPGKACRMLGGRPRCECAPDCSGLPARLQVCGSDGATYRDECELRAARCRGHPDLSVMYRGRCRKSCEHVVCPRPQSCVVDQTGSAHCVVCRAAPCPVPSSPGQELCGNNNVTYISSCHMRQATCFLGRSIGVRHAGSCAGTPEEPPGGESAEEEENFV
The target in assay [9] is Dickkopf-related protein 1 (Homo sapiens) (UniProt O94907). Nature of the assay: DKK1 binders on small-molecule microarrays, primary screen, biochemical, small-molecule microarray, 635 nm fluorescence scan (AID 1106).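 Note: score merges emission near 667 nm with signal to noise over three replicate slides.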 The note with it: DKK1 binding, higher = more signal.
Chain of Dickkopf-related protein 1 (Homo sapiens) (O94907 whole entry, looked up): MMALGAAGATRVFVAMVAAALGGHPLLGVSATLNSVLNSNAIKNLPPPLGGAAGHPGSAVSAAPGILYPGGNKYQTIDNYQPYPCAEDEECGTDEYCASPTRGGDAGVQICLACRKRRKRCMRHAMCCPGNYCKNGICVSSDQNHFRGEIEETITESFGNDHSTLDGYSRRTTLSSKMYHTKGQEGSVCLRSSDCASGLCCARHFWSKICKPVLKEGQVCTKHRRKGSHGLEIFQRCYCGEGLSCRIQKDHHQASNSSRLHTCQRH
Assay [10] relates to Inhibin beta A chain (activin A). Nature of the assay: INHBA (activin A) binders on microarrays, primary screen, biochemical, small-molecule microarray, 635 nm fluorescence scan (AID 1107).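 Note: mouse activin A protein probed at 4.33 µg/mL on printed slides; score merges bound-protein fluorescence near 667 nm with spot signal-to-noise.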 The note with it: small-molecule microarray binding, higher = more signal.
Assay [11] concerns Human papillomavirus type 1a protein E7 (residues 44-93). The assay can be described thus: HPV1a E7 fragment binders on microarrays, primary screen, biochemical, small-molecule microarray, residues 44-93, 635 nm fluorescence (AID 1108).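 Note: E7 fragment applied at 1 µg/mL in TBST for 1 h at 4 C; score combines spot fluorescence with its signal to noise ratio.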 The note with it: small-molecule microarray binding, fluorescence 635 nm; higher = more signal.
A short description of assay [12]: modulators of HCV replicon luciferase signal, primary screen, HCV replication inhibitor project, Huh7 cells, luciferase reporter (AID 1109).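 Note: huh7 hepatoma cells harbouring a luciferase neomycin HCV replicon reporter; luciferase luminescence as measure of HCV replicon replication; test concentration not given here.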 The following applies: 48 h, higher = more signal.
Assay [13] addresses Left-right determination factor 2 (Homo sapiens) (UniProt O00292). The assay can be described thus: LEFTY2 binders on small-molecule microarrays, primary screen, biochemical, small-molecule microarray, 635 nm fluorescence scan (AID 1110). The following applies: LEFTY2 binding, higher = more signal.
The target in assay [14] is Calmodulin-1 (Homo sapiens) (UniProt P0DP23). The assay can be described thus: CALM1 binders on microarrays, EGTA buffer, profiling panel, biochemical, small-molecule microarray, Cy5-labelled CALM1 (AID 1111).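 Note: labelled calmodulin applied in Tris saline Tween buffer holding calcium plus EGTA and DTT.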 The note with it: Cy5-CALM1 binding fluorescence, higher = more signal.
Assay [15] has the same target. The assay can be described thus: calcium-bound CALM1 binders on microarrays, profiling panel, artefact control for SMM control-protein annotation, biochemical, small-molecule microarray, Cy5-labelled CALM1, plus calcium (AID 1112).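 Note: score merges spot fluorescence with signal to noise from triplicate slides.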 The note with it: Cy5-CALM1 binding fluorescence, higher = more signal.
The nature of assay [16]: small-molecule microarray binders of probe aWnt5a, primary screen, biochemical, biotinylated probe, 635/667 nm fluorescence (AID 1113).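 Note: score merges 667 nm fluorescence intensity with signal-to-noise per printed feature.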 The following applies: higher = more signal.
Assay [17] is described as follows: small-molecule microarray binders of probe aShh, primary screen, biochemical, biotinylated probe, 635/667 nm fluorescence (AID 1114).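 Note: probe is biotin-labelled aShh protein from a stem cell growth factor screen; measures binding of labelled protein to compounds printed on the slide; score merges feature fluorescence at 667 nm with signal-to-noise.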 The note with it: higher = more signal.
Assay [18] in a line: small-molecule microarray binders of probe aNog, primary screen, biochemical, biotinylated probe, 635/667 nm fluorescence (AID 1115).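 Note: probe is biotinylated aNog protein used at 0.15 µg/mL for 1 h at 4 C; z-score combines 667 nm fluorescence of each spot with its signal to noise.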 The following applies: higher = more signal.
Assay [19] addresses Torsin-1A-interacting protein 1 (Homo sapiens) (UniProt Q5JTV8). Nature of the assay: LAP1 binders from COS7 cell lysate, primary screen, small-molecule microarray, 635/667 nm fluorescence (AID 1116). The note with it: COS7-hLAP1 lysate binding, 635 nm fluorescence, higher = more signal.
The target of assay [20] is Alpha-bungarotoxin (Bungarus multicinctus) (UniProt P60615). The assay can be described thus: alpha-bungarotoxin binders on microarray, profiling panel, artefact control for SMM control protein annotation, biochemical, small-molecule microarray, Alexa647 label, 635/667 nm fluorescence (AID 1117). The note with it: alpha-BTX-A647 binding fluorescence, higher = more signal.
Chain of Alpha-bungarotoxin (Bungarus multicinctus) (P60615 whole entry, looked up): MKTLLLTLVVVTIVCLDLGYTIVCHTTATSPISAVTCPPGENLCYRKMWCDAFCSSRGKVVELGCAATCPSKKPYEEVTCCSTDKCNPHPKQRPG

Each structure is given as a SMILES string. The source made the active and inactive calls.

Chain of Torsin-1A-interacting protein 1 (Homo sapiens) (Q5JTV8 whole entry, looked up): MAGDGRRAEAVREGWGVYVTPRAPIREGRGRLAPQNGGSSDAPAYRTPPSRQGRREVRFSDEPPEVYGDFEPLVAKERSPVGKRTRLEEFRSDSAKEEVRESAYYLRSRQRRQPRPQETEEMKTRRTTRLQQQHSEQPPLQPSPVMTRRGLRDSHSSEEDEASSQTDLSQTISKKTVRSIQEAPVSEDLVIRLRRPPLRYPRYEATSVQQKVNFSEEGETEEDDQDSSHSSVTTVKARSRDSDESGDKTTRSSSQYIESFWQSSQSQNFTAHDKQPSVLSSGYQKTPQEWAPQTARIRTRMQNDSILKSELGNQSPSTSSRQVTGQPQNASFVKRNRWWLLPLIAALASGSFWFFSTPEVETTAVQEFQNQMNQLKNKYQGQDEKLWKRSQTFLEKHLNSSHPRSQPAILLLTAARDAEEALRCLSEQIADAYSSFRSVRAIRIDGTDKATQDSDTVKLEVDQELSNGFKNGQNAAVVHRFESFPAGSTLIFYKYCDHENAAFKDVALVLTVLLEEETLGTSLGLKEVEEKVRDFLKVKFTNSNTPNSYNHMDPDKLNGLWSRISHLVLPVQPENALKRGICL
Chain of Left-right determination factor 2 (Homo sapiens) (O00292 whole entry, looked up): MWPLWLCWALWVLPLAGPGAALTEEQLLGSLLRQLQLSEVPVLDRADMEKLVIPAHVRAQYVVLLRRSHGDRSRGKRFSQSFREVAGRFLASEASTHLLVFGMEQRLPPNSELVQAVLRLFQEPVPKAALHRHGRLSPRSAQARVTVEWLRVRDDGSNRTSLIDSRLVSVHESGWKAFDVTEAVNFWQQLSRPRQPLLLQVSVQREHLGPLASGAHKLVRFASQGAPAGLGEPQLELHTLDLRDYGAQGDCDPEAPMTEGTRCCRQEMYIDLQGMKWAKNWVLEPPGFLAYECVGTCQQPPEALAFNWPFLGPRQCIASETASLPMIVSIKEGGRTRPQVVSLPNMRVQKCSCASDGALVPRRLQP

Take `CC(C)[Si](C#Cc1ccccc1)(O[C@H](c1ccccc1)c1cn(Cc2ccccc2)nn1)C(C)C`: the composite z-score in [1] is 1.56; in assay [2], 0.191; in assay [3], -0.386; in [5], 0.785; in [6], 1.06; in assay [7], 0.726. For the same compound, the composite z-score in assay [8] is 1.49; in assay [9], 1.86; in assay [10], -0.165; in assay [11], 0.657; in [13] it was 0.0441; in assay [14], -0.49. Moreover, the composite z-score in assay [15] is -1.67; in assay [16] it was -0.169; in assay [17], -0.138; in assay [18], -0.138; in assay [19] it was 0.567; in assay [20], 0.579. In addition, the results for the z-score in [4] and in assay [12] were -1.97 (inactive) and 0.167, respectively.
Turning to `CCCCCN1CC=CC23O[C@@H]4/C=C\CCCOC(=O)C4[C@H]2C(=O)N(CCO)[C@@H]3C1=O` (stereo not given in full), the composite z-score in assay [1] is 1.14; in [2] it was -0.132; in assay [3] it was 0.107; in assay [5], -0.412; in assay [6] it was 0.45; in assay [7], -0.356. The composite z-score in [8] is -0.338; in assay [9], -0.0986; in assay [10], 1.14; in [11], 1.45; in [13], -0.155; in assay [14], -0.173. Moreover, the composite z-score in assay [15] was 0.463; in [16], -0.13; in assay [17], -0.0709; in assay [18], -0.191; in assay [19] it was 0.162; in assay [20], 0.227. Besides, the z-score in [4] was -1.83 (inactive); in assay [12], 0.548.
With `CCCCCCc1nc(-c2ccc(OC)nc2)c(C)c2c1[Si](C(C)C)(C(C)C)OC2`, the composite z-score in assay [1] was -0.299; in assay [2] it was -0.202; in [3] it was -0.358; in assay [5], -0.168; in [6], -0.264; in assay [7], 0.218. Also, the composite z-score was 0.565 in assay [8]; 1.03 in [9]; 0.444 in [10]; -0.329 in [11]; 0.445 in [13]; -0.0398 in [14]. Further, the composite z-score in assay [15] is -0.257; in [16] it was -0.0462; in assay [17], -0.154; in [18] it was -0.129; in assay [19], -0.391; in assay [20], -0.304. Besides, the values for the z-score in [4] and in assay [12] were -2 (inactive) and -0.603, respectively.
Take `COC(=O)[C@@]1(Cc2ccc(OC)cc2)[C@H]2c3cc(C(=O)N(C)C)n(Cc4c(CO)[nH]cc(C)c4=O)c3C[C@H]2CN1C(=O)c1ccccc1`: the composite z-score was 0.258 in [1]; 0.899 in assay [2]; 0.731 in [3]; -0.17 in assay [5]; 0.664 in assay [6]; 0.0854 in [7]. Besides, the composite z-score in [8] is 0.128; in [9], -0.14; in assay [10], 0.779; in assay [11] it was 0.784; in assay [13], -0.0944; in assay [14] it was 1.1. In addition, the composite z-score in assay [15] was 0.351; in [16] it was 0.302; in assay [17], 0.04; in [18], -0.211; in assay [19], 0.376; in [20], 0.302. In addition, the values for the z-score in [4] and in assay [12] were 0.323 (inactive) and -1.37, respectively.
As to `COc1ccc([Si](C)(C)[C@@H]2[C@@H](CC(=O)N(CCO)Cc3ccccc3)O[C@]3(C(=O)N(Cc4cccc(I)c4)c4ccccc43)[C@H]2C)cc1`, the composite z-score in [1] was 0.824; in assay [2], -0.0248; in assay [3] it was 0.337; in [5], 1.45; in assay [6], 0.766; in assay [7], 0.661. For the same compound, the composite z-score came to 1.42 in assay [8]; 1.34 in assay [9]; 0.963 in assay [10]; 1.28 in assay [11]; 0.741 in assay [13]; 2.83 in assay [14]. For the same compound, the composite z-score in assay [15] was 1.21; in assay [16], -0.0425; in assay [17] it was 0.564; in [18], 0.0051; in [19] it was 0.319; in assay [20] it was 0.855. The z-score in assay [4] was -0.847 (inactive); in [12] it was -3.82.
On to `CN1C(=O)C2C=CC(C(O)c3ccc(I)cc3)N(N(c3ccccc3)c3ccccc3)C2C1=O` (stereo not given), for which the composite z-score in assay [1] was 0.727; in assay [2], -0.0078; in assay [3], 0.914; in assay [5], -0.841; in [6] it was -0.487; in assay [7], -0.882. For the same compound, the composite z-score in [8] was -0.309; in assay [9], -0.421; in assay [10] it was 1.32; in assay [11] it was -0.802; in assay [13], -0.953; in assay [14] it was 0.95. The composite z-score was -0.0638 in [15]; -0.0735 in assay [16]; 0.0469 in assay [17]; 0.878 in [18]; -0.119 in assay [19]; 0.98 in assay [20]. The z-score in assay [4] is 1.19 (inactive); in assay [12] it was -1.55.

These data come from PubChem BioAssay.
